Test results published in PubChem BioAssay (NCI).
About 79,000 compounds went through this panel and 15% of them were active in at least one assay; those are over-represented in the sample as a whole. Active and inactive are the calls of the source. No stated cut-off is given here; in the data, active means growth inhibition above about 70%; inactive means the rest.

Experiments:
[1] = NCI Yeast Anticancer Drug Screen. Data for the rad50 strain (AID 155);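 further: 0% = growth of vehicle-only cultures of the same strain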; details: S. cerevisiae rad50 strain growth inhibition; at 50.0 µM; stronger effect = higher value
Procedure, shortened: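 A DNA repair-deficient yeast mutant serves as the test organism; compound-induced growth inhibition is calculated against vehicle-treated cells.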

[2] = NCI Yeast Anticancer Drug Screen. Data for the mec2-1 strain (AID 157); details: S. cerevisiae mec2-1 strain, at 50.0 µM, stronger effect = higher value
Procedure, shortened: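 Using mec2-1 yeast: add compound, measure growth, express inhibition versus vehicle-treated cultures.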

[3] = NCI Yeast Anticancer Drug Screen. Data for the sgs1 mgt1 strain (AID 161);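 further: 0% = growth of cultures given vehicle only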; details: S. cerevisiae sgs1 mgt1 strain, at 50.0 µM, stronger effect = higher value
Procedure, shortened: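 Yeast cells carrying a defined DNA-repair defect were exposed to test compounds. Growth inhibition was measured relative to vehicle-treated controls.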

[4] = NCI Yeast Anticancer Drug Screen. Data for the cln2 rad14 strain (AID 165);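 further: 0% = growth equal to vehicle treated cultures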; details: S. cerevisiae cln2 rad14 strain, at 50.0 µM, stronger effect = higher value
Procedure, shortened: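 Yeast strain cln2 rad14, bearing defects in cell cycle control and DNA repair, serves as the test system; values reflect growth inhibition compared with vehicle.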

[5] = NCI Yeast Anticancer Drug Screen. Data for the bub3 strain (AID 167); details: S. cerevisiae bub3 mutant strain, at 50.0 µM, stronger effect = higher value
Procedure, shortened: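 Inhibition values come from growth of compound-treated mutant yeast normalised to vehicle-treated controls.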

[6] = NCI Yeast Anticancer Drug Screen. Data for the mlh1 rad18 strain (AID 175); details: S. cerevisiae mlh1 rad18 strain growth inhibition; at 50.0 µM; stronger effect = higher value
Procedure, shortened: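 Steps: expose repair-defective yeast to compound; measure growth; express inhibition against vehicle-treated controls.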

Measured: growth inhibition

Cc1cc2c(cc1N)C(C)(C)CCC2(C)C
inactive: [1] -4.65% | [2] -18.2% | [3] 10.2% | [4] -24.9% | [5] -11.8% | [6] -18.1%

CCCCCN(CCCCC)C(=S)[S-].CCCCCN(CCCCC)C(=S)[S-].[Zn]
inactive: [2] 53.6% | [4] 46.4% | [5] 42.1% | [6] 60.8%
active: [1] 72.7% | [3] 72.1%

CCO/C(O)=c1/s/c(=C2/SC(=S)N(c3ccc(C)cc3)C2=O)n(-c2ccccc2)c1=N
inactive: [1] -3.8% | [2] -16.8% | [3] -16.4% | [4] -55.5% | [5] -21.4% | [6] -28.4%

Cc1cc2nc(N)n[n+]([O-])c2cc1C
inactive: [1] 8.4% | [2] 7.35% | [3] 2% | [4] -6.25% | [5] 1% | [6] -24.9%

Brc1ccc(/C=C/c2ccnnc2)cc1
inactive: [1] 41.5% | [2] 33.8% | [3] 34.6% | [4] 25.5% | [5] 47.7% | [6] 34.4%

Cc1ccccc1N=Nc1c(-c2ccccc2)nn(C(N)=S)c1-c1ccccc1
inactive: [1] 36.2% | [2] 7.2% | [3] 24.1% | [4] 4.05% | [5] 0.95% | [6] 19%

C=CCNC(=O)NCCCCC(NC(C)=O)C(=O)NCc1ccccc1 (stereo unspecified)
inactive: [1] -25.4% | [2] -18.4% | [3] -13.6% | [4] 2.35% | [5] -16.8% | [6] -10%

CN(NC(=O)CCCl)C1=NCCCCN1
inactive: [1] -6.6% | [2] -17.9% | [3] -4.95% | [4] 43.5% | [5] -0.5% | [6] 19.4%

Brc1cccc2ccccc12
inactive: [1] 23.6% | [2] -13.9% | [3] 0.7% | [4] -38% | [5] -12.3% | [6] 6.85%

CCOC(=O)c1cc2nc(NC(=O)c3ccccc3)sc2n1C
inactive: [1] 4.85% | [2] 8.3% | [3] 7.3% | [4] 10.3% | [5] 6.4% | [6] 16.8%

CCCCN(C)CCNc1cc(C)nc(Nc2nc3ccc(Cl)cc3[nH]2)n1
active: [1] 90% | [2] 96.2% | [3] 74.9% | [4] 96.6% | [5] 97.9% | [6] 96.2%

Nc1ccc(Nc2cc(=O)[nH]c(=O)[nH]2)cc1Cl
inactive: [1] 5.8% | [2] 6.6% | [3] 14.1% | [4] 6.2% | [5] -3.2% | [6] -20.8%

Cc1ccc(-c2cc(-c3cc(-c4ccc(C)cc4)nc(N)n3)nc(N)n2)cc1
inactive: [1] 3.7% | [2] -13.4% | [3] -20.1% | [4] -13.2% | [5] -25.1% | [6] -13%

N#CCSCC(N)C(=O)O (stereo unspecified)
inactive: [1] -11.1% | [2] -15.2% | [3] -1.1% | [4] -6.75% | [5] -19.6% | [6] -4.8%

O=[N+]([O-])c1ccc(/C=C2/c3ccccc3-c3nc4ccccc4cc32)cc1
inactive: [1] 21.9% | [2] -2.55% | [3] -2.9% | [4] -2.6% | [5] 7.3% | [6] 20.8%

CCOc1ccccc1C(=O)Oc1ccc(C)cc1
inactive: [1] -4.6% | [2] -19.2% | [3] 7.1% | [4] -3.85% | [5] -5.5% | [6] 24.1%

CC(=O)Nc1ccccc1Sc1ccccc1
inactive: [1] -6.5% | [2] -17.1% | [3] 4.35% | [4] 15.1% | [5] 4.6% | [6] -20.9%

CC(C)CNC(=O)Cn1c2c(c3ccccc31)CCCC2
inactive: [1] -4.5% | [2] -32.7% | [3] 1.4% | [4] 3.75% | [5] -14.8% | [6] -10.8%

O=C(Nc1ccccc1Cl)Oc1ccc(C(=O)c2ccccc2)cc1
inactive: [1] -0.3% | [2] -13.3% | [3] 30.2% | [4] 19.9% | [5] 16.9% | [6] 13.2%

NC(=O)C(Br)Cc1cccc(Cl)c1 (stereo unspecified)
inactive: [1] 29.6% | [2] 11.2% | [3] 13.4% | [4] 2.05% | [5] 17.9% | [6] 14.4%

NC(=O)C(=O)n1ncc(Cl)c(Cl)c1=O
inactive: [1] 2.65% | [2] -3% | [3] 1.05% | [4] 6.55% | [5] 8.25% | [6] -4.1%

COC(=O)CC(c1ccc(OC)cc1)C(CC(=O)OC)c1ccc(OC)cc1 (stereo unspecified)
inactive: [1] -19.2% | [2] -29.8% | [3] 13.9% | [4] 15.8% | [5] 25.9% | [6] -20.1%

Cc1cccc(Cl)c1NC(=O)NCCCN1CCOCC1
inactive: [1] 2.8% | [2] -14.9% | [3] 6.2% | [4] 14.1% | [5] -1.75% | [6] 6.45%

C/C=C/C(O)CC (stereo unspecified)
inactive: [1] 13.8% | [2] -38.4% | [3] 3.2% | [4] -0.85% | [5] -10.8% | [6] 0.5%

CCc1ccccc1NC(=O)C(=O)C(C#N)c1ccccc1Cl (stereo unspecified)
inactive: [1] -7.2% | [2] -30.6% | [3] -17.6% | [4] 3.55% | [5] 6.3% | [6] -9.45%

Nc1c(-c2nc3ccccc3[nH]2)sc(=S)n1-c1ccccc1
inactive: [1] -6.4% | [2] -21.4% | [3] 1.75% | [4] 2.2% | [5] -4.2% | [6] -17.9%

O=C(O)Cn1ccc(=O)c2c([N+](=O)[O-])cccc21
inactive: [1] 27.2% | [2] 16.1% | [3] 0.35% | [4] 5.3% | [5] 8.55% | [6] -51.6%

O=Nc1ccc(Br)cc1
inactive: [1] -8.2% | [2] 0.35% | [3] -11.7% | [4] 5.8% | [5] 13.1% | [6] -7.5%

N#CC(C(=O)O)C1(c2ccccc2)CCCCC1 (stereo unspecified)
inactive: [1] -13% | [2] 4.95% | [3] -5.3% | [4] -16% | [5] 1.1% | [6] -3.45%

CSc1nc(=O)cc(N)n1C
inactive: [1] 1.65% | [2] -1.55% | [3] 9.55% | [4] -23.7% | [5] -7.2% | [6] 7.9%

C=CC(CO)N(CC)CC (stereo unspecified)
inactive: [1] 9.55% | [2] 8.7% | [3] 7.25% | [4] 13.3% | [5] 1.8% | [6] 11.3%

COc1ccc(/C=C2\N=C(N/N=C\C(O)C(O)C(O)C(O)CO)NC2=O)cc1 (stereo unspecified)
inactive: [1] -7.3% | [2] -0.3% | [3] 9.2% | [4] 5.45% | [5] -3.8% | [6] -49.8%

Cc1ncc([N+](=O)[O-])n1CCNC(=O)CCn1ccnc1[N+](=O)[O-]
inactive: [1] 10.2% | [2] -43.7% | [3] -49.6% | [4] 1.1% | [5] -18.7% | [6] -22.9%

Cc1nc(-c2ccccc2)cc2c1c(=O)oc1ccccc12
inactive: [1] -14.7% | [2] -30.6% | [3] 4% | [4] 6.3% | [5] -5.4% | [6] -8.55%

O=C1OCC/C1=C1/NC2CCCCC2NC1=O (stereo unspecified)
inactive: [1] -6.55% | [2] -16.1% | [3] 1.15% | [4] -24.6% | [5] -6.25% | [6] -14.1%

O=C(c1ccccc1)c1cccc(C(=O)c2ccccc2)n1
inactive: [1] -7.5% | [2] -12.7% | [3] -17.7% | [4] 1.9% | [5] -13.8% | [6] -8.55%

O=C(O)c1ccccc1/C=N\NC1=NCCN1
inactive: [1] -45.1% | [2] -13.4% | [3] -11.4% | [4] 12.7% | [5] -13.7% | [6] -6.35%

CCOC(=O)C(Cc1ccc([N+](=O)[O-])cc1)(Cc1ccc([N+](=O)[O-])cc1)C(=O)OCC
inactive: [1] -8.9% | [2] -0.75% | [3] -15.3% | [4] -8.95% | [5] -25.6% | [6] -17.2%

CN(C)CCCN1N=Nc2cccc3cccc1c23
inactive: [1] 1.75% | [2] 8.25% | [3] -14.3% | [4] 11.7% | [5] 15.2% | [6] 20.1%

CCCCCCCCCCCCSC1=C(OC)C(=O)C(OC)=C(OC)C1=O
inactive: [1] 33.5% | [2] 13.8% | [3] 26.6% | [4] -5.2% | [5] -1.35% | [6] 16.5%

CC(=O)Nc1ccc(C=O)s1
inactive: [1] -0.65% | [2] 6% | [3] -15.4% | [4] -36.2% | [5] 1.65% | [6] -0.4%
